TGFb SMAD3 inh – inhibitors of TGF-b signaling; Potency, µM (highest dose often 46.1 µM), usual class: inhibitors; 410,000 tested, 1.2% active; HepG2 CAGA-GFP TGF-b/SMAD3 reporter, GFP fluorescence, 18 h; TGF-beta stimulated, 500 pg/mL final; note: nearly all actives have a fitted effect of over 65% in size
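Per well, imaged GFP fluorescence of HEPG2 CAGA-GFP cells gives the signal; cells get compound, then TGF-beta (500 pg/mL final), 18 h at 37 degrees C; %Activity versus -TGF-beta and +DMSO controls.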
HepG2 viability – counter-screen for TGF-b inhibitors: cytotoxicity in HepG2 cells. HepG2 CAGA-GFP viability, ATP luminescence, 18 h. 410,000 tested, 0.76% active. Potency, µM (highest dose often 46.1 µM), actives largely listed as cytotoxic
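CellTiter-Glo luminescence gave cytotoxicity after 18 hours at 37 degrees C. The cells were HepG2 CAGA-GFP in 1% FBS DMEM, stimulated with 500 pg/mL TGF-beta after compound addition. %Activity was normalised to no-cell wells (complete cell-killing) and DMSO (no toxicity), and curves were fitted and classified.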
ATXN2 expr inh – inhibitors of ATXN2 expression; HEK-293 ATXN2-luciferase reporter, luminescence, 24 h; Potency, µM (titrated, usually from 57 µM), hits mostly inhibitors; 360,000 tested, 0.72% active; AID 1745845; note: nearly all actives have a fitted effect of over 55% in size
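qHTS (up to 57 uM final) was run with 24 h compound exposure of reporter cells at 37 °C. Each well was multiplexed: SteadyGlo luminescence measured ATXN2-luciferase expression after a fluorogenic Gly-Phe-AFC viability readout (25 uM final).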
S2 tox – viability counter-screen for ATXN expression inhibitors; S2 cells (HEK-293 line with an ATXN2-luciferase reporter) viability, CellTiter-Fluor protease fluorescence, 24 h; Potency, µM (top dose mostly 56.7 µM), actives largely listed as cytotoxic; 400,000 tested, 0.49% active; AID 651635; note: nearly all actives have a fitted effect of over 40% in size
DT40 TDP1 no CPT – qHTS for Inhibitors of human tyrosyl-DNA phosphodiesterase 1 (TDP1): qHTS in cells in absence of CPT; DT40 Tdp1-/- hTDP1 cells, no CPT, ATP luminescence, 48 h; Potency, µM (doses to about 46.2 µM), hits mostly inhibitors; 420,000 tested, 15% active; note: nearly all actives have a fitted effect of over 55% in size
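Growth of hTDP1-complemented DT40 Tdp1-knockout cells is measured by ATP luminescence after at least 48 hr compound exposure at 37 °C, with DMSO substituting for the 20 nM CPT used in the parallel screen.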
TDP1 cell CPT – DT40-hTDP1 cell growth loss with CPT | Potency, µM (doses to about 46.2 µM), most hits filed as inhibitors | AID 686979 | chicken DT40 Tdp1-/-;hTDP1 cells + 20 nM CPT, ATP luminescence, 48 h | 420,000 tested, 12% active; note: nearly all actives have a fitted effect of over 55% in size
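Chicken DT40 Tdp1-/- cells stably complemented with human TDP1 were seeded at 400 cells/well in medium containing 20 nM camptothecin, exposed to pin-transferred compounds, and grown at 37 °C for at least 48 hr. Viability was read as ATP luminescence.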
A number is an active result; - = inactive; ? = inconclusive; . = no result shown; ! = a repeat was not active; [ ] = remark or other dose. Only some compounds are listed: those with a hit (about 17% of all), similar ones and a draw of the others. Calls come from the whole dose curve; as a rule, active = well fitted curve in the direction sought with a large enough effect; inconclusive = small, poorly fitted or top-dose-only effect, or another doubt; inactive = no such curve, though single readings can be large; an effect the other way counts as inactive or inconclusive.

SMILES	TGFb SMAD3 inh	HepG2 viability	ATXN2 expr inh	S2 tox	DT40 TDP1 no CPT	TDP1 cell CPT
CCOc1ccccc1NC(=O)N1c2ccccc2Sc2ccccc21	-	-	-	-	26µM	?
COc1cc(OC)c2nc(-c3cc4c(c(OC)c3)OCCN(Cc3cn(C)nc3C)C4)cc(C)c2c1	.	.	.	?	?	-[9.04 µM]
CCN(CC)C(=O)c1cccc(-c2csc(C(C)(O)c3ccncc3)n2)c1 (centres undefined)	-	-	?	?	21µM	18µM
COc1ccc(/C=N/NC(=O)c2cccnc2)cc1CN1CCCc2ccccc21	-	-	-	-	12µM	?
CC(C)C(=O)NC(c1cccs1)c1cc([N+](=O)[O-])c2cccnc2c1O (centres undefined)	?	-	?	-	?	?
C=CC[C@@H](CC(=O)N(CCO)Cc1ccccc1)C(=O)N[C@H](C)COC(=O)[C@@H](CC=C)Cc1ccc(F)cc1	-	-	-	-	?	?
Cc1ccc(-n2ncc3c2CCCC3NC(=O)c2ccoc2)cc1C (centres undefined)	-	-	-	?	?	?
CCCC(=O)N1CCCC(C(=O)c2cccc(OC(C)C)c2)C1 (centres undefined)	-	-	-[2.22 µM]	-	?	?
COc1ccc(C(=O)Nc2ccc3oc(-c4ccc(OC)cc4)nc3c2)cc1	-	-	.	.	-	-
CCOC(=O)C1=C(C)NC(C)=C(C(=O)OC)C1c1cccc([N+](=O)[O-])c1 (centres undefined)	-	-	-	-	15µM!	11.9µM!
Cc1ccc(N(C(=O)c2csnn2)C(C(=O)NC2CCCC2)c2ccncc2)c(C)c1 (centres undefined)	-	-	-	-	?	-
C=CC[C@H]1CC(C)=C[C@H](CC=C)N1C(=O)c1cc(COc2ccccc2SC)on1	-	-	-	-	15µM	?
O=C(NCc1ccc(F)cc1)C(=O)NCC1OCCN1C(=O)c1cccs1 (centres undefined)	-	-	-	?	-	-
O=C(NCc1ccccc1)C1=C[C@H](c2ccc3c(c2)OCO3)C[C@H](OCc2ccc(CO)cc2)O1	-	-	-	-	?	6.5µM
Cc1ccc(CNC(=O)c2cc(-c3ccccc3)n(Cc3cc(C)no3)n2)cc1	-	-	-	-	?	20.6µM
COc1ccccc1CNc1ncnc2ccc(-c3cccnc3)cc12	.	.	.	.	21µM	?
O=C(CN1CCN(c2ccc(O)cc2)CC1)Nc1cc(S(=O)(=O)N2CCCC2)ccc1Cl	-	-	-	-	18.4µM	?
Cc1ccc(-c2csc3ncnc(NS(=O)(=O)c4ccc(Cl)cc4)c23)cc1	-	-	-	-	-	-
Cc1ccc(C)c(CSC2=NN3CCCC(=O)N=C3S2)c1	-	-	-	-	16.4µM	?
O=C(Nc1ccc2oc(-c3cccc(Cl)c3Cl)nc2c1)c1cccc(Br)c1	-	-	.	.	?	13µM
CC1(C)OC(=O)N(CCC(=O)Nc2cccc(F)c2)C1(C)O (centres undefined)	-	-	-	-	-	-
O=[N+]([O-])c1ccc(NN=Cc2ccc(O)cc2O)nc1	-	-	?	-	5.8µM	3.3µM
CCCNC(=O)c1ccccc1NC(=O)C1=CSCCO1	-	-	.	-	-	-
COc1ccc2[nH]cc(CCNc3cc(-c4cccc(C#N)c4)ncn3)c2c1	.	.	.	.	?	20.6µM
Cc1ccc(C)c(Cn2c3ccccc3c3cnn(CC(=O)NCc4ccccc4)c(=O)c32)c1	-	-	-	-	20.6µM	23.1µM
CCc1ccc(S(=O)(=O)NCc2nc3cccnc3n2Cc2ccccc2Cl)cc1	?	-	.	.	14.6µM	?
COc1ccc(NC(=O)C2Cc3c(-c4cccc(NC(C)=O)c4)ccnc3O2)cn1 (centres undefined)	?	-	-	-	1.84µM	2.59µM

From PubChem
